Data from the supplement of paper PMC12645437, “Orthogonal IMiD-Degron Pairs Induce Selective Protein Degradation in Cells” (ACS Chemical Biology, 2025).
The full ranking holds about 8,300 sequences; the median of “log2 fold change of degron read counts, EGFP-low vs EGFP+ sorted cells (limma voom), compound-induced degradation” is about -1.1, and the highest 2% start at about 3.2. This is one part of a sample in which the highest values are shown more often than they occur.

Molecular target: T1, CRBN, Q96SW2
T1 chain: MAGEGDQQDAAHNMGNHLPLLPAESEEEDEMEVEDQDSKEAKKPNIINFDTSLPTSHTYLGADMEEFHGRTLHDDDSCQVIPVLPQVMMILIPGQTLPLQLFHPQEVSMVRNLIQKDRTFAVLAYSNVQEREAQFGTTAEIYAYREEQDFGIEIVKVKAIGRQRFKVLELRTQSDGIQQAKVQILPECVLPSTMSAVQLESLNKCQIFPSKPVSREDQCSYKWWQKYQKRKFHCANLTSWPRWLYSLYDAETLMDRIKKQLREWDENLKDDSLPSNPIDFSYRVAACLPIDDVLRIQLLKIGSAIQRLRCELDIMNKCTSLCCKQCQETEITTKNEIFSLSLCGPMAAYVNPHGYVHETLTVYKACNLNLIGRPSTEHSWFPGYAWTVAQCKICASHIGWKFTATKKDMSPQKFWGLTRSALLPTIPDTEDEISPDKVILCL
Experiment: log2 fold change of degron read counts, EGFP-low vs EGFP+ sorted cells (limma voom), compound-induced degradation; higher = more compound-induced degradation of the degron-EGFP fusion; degrons are variants of IKZF1/3 zinc finger 2; compound dose not given here
Conditions: Jurkat, 18 h

[1] = compound: compound 19 (5-tert-butyl-thalidomide)
[2] = compound: compound 22 (5-morpholino-thalidomide)
[3] = compound: compound 33 (diphenyl IMiD analogue)
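Note: pooled lentiviral library of zinc finger degron-EGFP fusions in mCherry-positive Jurkat cells, FACS-sorted after compound exposure, with degron abundance counted by next-generation sequencing.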

## FMCNVCGAQFTQKGNLLRHIKL [46F_47M_49N_50V_52G_53A_54Q_55F_67L_, Q9UKT9]
[1]
  log2 fold change of degron read counts: -1.96
[2]
  log2 fold change of degron read counts: -1.18
[3]
  log2 fold change of degron read counts: 1.65
compound: thalidomide
  log2 fold change of degron read counts: -0.484

## FYCNVCGAEFTQKGNLLRHIKL [46F_47Y_49N_50V_52G_53A_54E_55F_67L_, Q9UKT9]
[1]
  log2 fold change of degron read counts: 0.141
[2]
  log2 fold change of degron read counts: -0.307
[3]
  log2 fold change of degron read counts: -0.204
compound: thalidomide
  log2 fold change of degron read counts: -1.92

## FDCSVCGHGFTQKGNLLRHIKL [46F_47D_49S_50V_52G_53H_54G_55F_67L_, Q9UKT9]
[1]
  log2 fold change of degron read counts: -2.13
[2]
  log2 fold change of degron read counts: -2.49
[3]
  log2 fold change of degron read counts: -2.85
compound: thalidomide
  log2 fold change of degron read counts: -2.61

## FICEICGHPFTQKGNLLRHIKL [46F_47I_49E_50I_52G_53H_54P_55F_67L_, Q9UKT9]
[1]
  log2 fold change of degron read counts: -2.2
[2]
  log2 fold change of degron read counts: -1.74
[3]
  log2 fold change of degron read counts: -1.09
compound: thalidomide
  log2 fold change of degron read counts: -0.749

## FTCNQCGAFFTQKGNLLRHIKL [46F_47T_49N_50Q_52G_53A_54F_55F_67L_, Q9UKT9]
[1]
  log2 fold change of degron read counts: -2.21
[2]
  log2 fold change of degron read counts: -2.47
[3]
  log2 fold change of degron read counts: -2.04
compound: thalidomide
  log2 fold change of degron read counts: -1.89

## FMCDQCGAMFTQKGNLLRHIKL [46F_47M_49D_50Q_52G_53A_54M_55F_67L_, Q9UKT9]
[1]
  log2 fold change of degron read counts: -2.85
[2]
  log2 fold change of degron read counts: -3.27
[3]
  log2 fold change of degron read counts: -1.88
compound: thalidomide
  log2 fold change of degron read counts: -2.89

## FVCEICGRYFTQKGNLLRHIKL [46F_47V_49E_50I_52G_53R_54Y_55F_67L_, Q9UKT9]
[1]
  log2 fold change of degron read counts: -1.62
[2]
  log2 fold change of degron read counts: -1.93
[3]
  log2 fold change of degron read counts: -1.15
compound: thalidomide
  log2 fold change of degron read counts: -0.136

## LGCPICGFQCTQKGNLLRHIKL [46L_47G_49P_50I_52G_53F_54Q_55C_67L_, Q9UKT9]
[1]
  log2 fold change of degron read counts: 3.74
[2]
  log2 fold change of degron read counts: 2.31
[3]
  log2 fold change of degron read counts: 1.15
compound: thalidomide
  log2 fold change of degron read counts: 1.18

## LSCPICGFQCTQKGNLLRHIKL [46L_47S_49P_50I_52G_53F_54Q_55C_67L_, Q9UKT9]
[1]
  log2 fold change of degron read counts: 2.31
[2]
  log2 fold change of degron read counts: 2.18
[3]
  log2 fold change of degron read counts: 1.54
compound: thalidomide
  log2 fold change of degron read counts: 1.93

## LHCPICGFQCTQKGNLLRHIKL [46L_47H_49P_50I_52G_53F_54Q_55C_67L_, Q9UKT9]
[1]
  log2 fold change of degron read counts: 2.57
[2]
  log2 fold change of degron read counts: 2.67
[3]
  log2 fold change of degron read counts: 2.36
compound: thalidomide
  log2 fold change of degron read counts: 1.96

## LACPICGFQCTQKGNLLRHIKL [46L_47A_49P_50I_52G_53F_54Q_55C_67L_, Q9UKT9]
[1]
  log2 fold change of degron read counts: 3.44
[2]
  log2 fold change of degron read counts: 2.59
[3]
  log2 fold change of degron read counts: 1.86
compound: thalidomide
  log2 fold change of degron read counts: 1.78

## LVCPICGFQCTQKGNLLRHIKL [46L_47V_49P_50I_52G_53F_54Q_55C_67L_, Q9UKT9]
[1]
  log2 fold change of degron read counts: 1.16
[2]
  log2 fold change of degron read counts: 2.72
[3]
  log2 fold change of degron read counts: 2.04
compound: thalidomide
  log2 fold change of degron read counts: 3.09

## LECPICGFQCTQKGNLLRHIKL [46L_47E_49P_50I_52G_53F_54Q_55C_67L_, Q9UKT9]
[1]
  log2 fold change of degron read counts: -0.146
[2]
  log2 fold change of degron read counts: -0.246
[3]
  log2 fold change of degron read counts: 2.16
compound: thalidomide
  log2 fold change of degron read counts: 3.16

## FCCPQCGAHFTQKGNLLRHIKL [46F_47C_49P_50Q_52G_53A_54H_55F_67L_, Q9UKT9]
[1]
  log2 fold change of degron read counts: -1.46
[2]
  log2 fold change of degron read counts: -2.19
[3]
  log2 fold change of degron read counts: -0.412
compound: thalidomide
  log2 fold change of degron read counts: -1.42

## FKCNQCGHPFTQKGNLLRHIKL [46F_47K_49N_50Q_52G_53H_54P_55F_67L_, Q9UKT9]
[1]
  log2 fold change of degron read counts: -2.61
[2]
  log2 fold change of degron read counts: -2.63
[3]
  log2 fold change of degron read counts: -2.72
compound: thalidomide
  log2 fold change of degron read counts: -2.3

## LKCEICGFTCTQKGNLLRHIKL [46L_47K_49E_50I_52G_53F_54T_55C_67L_, Q9UKT9]
[1]
  log2 fold change of degron read counts: -1
[2]
  log2 fold change of degron read counts: -2.29
[3]
  log2 fold change of degron read counts: -1.73
compound: thalidomide
  log2 fold change of degron read counts: 0.124

## LDCEICGFTCTQKGNLLRHIKL [46L_47D_49E_50I_52G_53F_54T_55C_67L_, Q9UKT9]
[1]
  log2 fold change of degron read counts: 0.0603
[2]
  log2 fold change of degron read counts: -0.828
[3]
  log2 fold change of degron read counts: -0.732
compound: thalidomide
  log2 fold change of degron read counts: 0.278

## LWCEICGFTCTQKGNLLRHIKL [46L_47W_49E_50I_52G_53F_54T_55C_67L_, Q9UKT9]
[1]
  log2 fold change of degron read counts: 3.55
[2]
  log2 fold change of degron read counts: 3.79
[3]
  log2 fold change of degron read counts: 3.08
compound: thalidomide
  log2 fold change of degron read counts: 1.83

## LMCEICGFTCTQKGNLLRHIKL [46L_47M_49E_50I_52G_53F_54T_55C_67L_, Q9UKT9]
[1]
  log2 fold change of degron read counts: 0.136
[2]
  log2 fold change of degron read counts: 1.5
[3]
  log2 fold change of degron read counts: 3.07
compound: thalidomide
  log2 fold change of degron read counts: 2.97

## LACEICGFTCTQKGNLLRHIKL [46L_47A_49E_50I_52G_53F_54T_55C_67L_, Q9UKT9]
[1]
  log2 fold change of degron read counts: 3.48
[2]
  log2 fold change of degron read counts: 3.3
[3]
  log2 fold change of degron read counts: 1.55
compound: thalidomide
  log2 fold change of degron read counts: 1.36

## LVCEICGFTCTQKGNLLRHIKL [46L_47V_49E_50I_52G_53F_54T_55C_67L_, Q9UKT9]
[1]
  log2 fold change of degron read counts: 1.83
[2]
  log2 fold change of degron read counts: 2.47
[3]
  log2 fold change of degron read counts: 2.5
compound: thalidomide
  log2 fold change of degron read counts: 3.21

## LSCEICGFTCTQKGNLLRHIKL [46L_47S_49E_50I_52G_53F_54T_55C_67L_, Q9UKT9]
[1]
  log2 fold change of degron read counts: 3.05
[2]
  log2 fold change of degron read counts: 2.87
[3]
  log2 fold change of degron read counts: 1.94
compound: thalidomide
  log2 fold change of degron read counts: 1.96

## LCCEICGFTCTQKGNLLRHIKL [46L_47C_49E_50I_52G_53F_54T_55C_67L_, Q9UKT9]
[1]
  log2 fold change of degron read counts: 2.49
[2]
  log2 fold change of degron read counts: 2.78
[3]
  log2 fold change of degron read counts: 2.65
compound: thalidomide
  log2 fold change of degron read counts: 2.98

## LLCEICGFTCTQKGNLLRHIKL [46L_47L_49E_50I_52G_53F_54T_55C_67L_, Q9UKT9]
[1]
  log2 fold change of degron read counts: 0.0109
[2]
  log2 fold change of degron read counts: -0.207
[3]
  log2 fold change of degron read counts: 1.27
compound: thalidomide
  log2 fold change of degron read counts: 2.65

## LYCEICGFTCTQKGNLLRHIKL [46L_47Y_49E_50I_52G_53F_54T_55C_67L_, Q9UKT9]
[1]
  log2 fold change of degron read counts: 3.57
[2]
  log2 fold change of degron read counts: 3.51
[3]
  log2 fold change of degron read counts: 3.19
compound: thalidomide
  log2 fold change of degron read counts: 2.25

## LGCEICGFTCTQKGNLLRHIKL [46L_47G_49E_50I_52G_53F_54T_55C_67L_, Q9UKT9]
[1]
  log2 fold change of degron read counts: 2.28
[2]
  log2 fold change of degron read counts: 2.37
[3]
  log2 fold change of degron read counts: 0.519
compound: thalidomide
  log2 fold change of degron read counts: 0.415

## LQCEICGFTCTQKGNLLRHIKL [46L_47Q_49E_50I_52G_53F_54T_55C_67L_, Q9UKT9]
[1]
  log2 fold change of degron read counts: 1.59
[2]
  log2 fold change of degron read counts: 2.54
[3]
  log2 fold change of degron read counts: 2.34
compound: thalidomide
  log2 fold change of degron read counts: 3.65

## LTCEICGFTCTQKGNLLRHIKL [46L_47T_49E_50I_52G_53F_54T_55C_67L_, Q9UKT9]
[1]
  log2 fold change of degron read counts: 1.29
[2]
  log2 fold change of degron read counts: 2.89
[3]
  log2 fold change of degron read counts: 2.18
compound: thalidomide
  log2 fold change of degron read counts: 3.14
